Reference: PubChem BioAssay AID602250 (The Scripps Research Institute Molecular Screening Center, 2012)
The campaign covered roughly 360,000 compounds. About 2,200 (0.61%) were called active.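 The calls were made as follows: active = inhibition above a per-plate cutoff, the plate's mean sample inhibition plus 3 SD (cut at about 24% in these data); inactive = the rest.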 The entries come from a sample that favours actives as a whole.

Assay: calcium signal blockers in parental CHO-K1 cells – cell-based, Fluo-8 calcium fluorescence, full deck, 1536-well, counter-screen for M1 antagonist project, primary screen (AID 602250);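 also: 0% = DMSO plus EC80 ATP and 100% = DMSO alone without ATP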
Details: ATP-induced calcium, Fluo-8 fluorescence, at 3 µM, active compounds read high

Structure (SMILES)	inhibition
CN1CCN(Cc2ccc(OC(F)(F)F)cc2)CC1	-3.91% (inactive)
OC1/C(=C/c2ccc(C(F)(F)F)cc2)N2CCC1CC2 (stereo not given)	-10.6% (inactive)
CCC(=O)OC(Cc1ccccc1)(c1ccccc1)C(C)CN(C)C (stereo not given)	25.3% (active)
CN(C)CC1Oc2ccccc2OC1(O)c1ccccc1 (stereo not given)	-2.02% (inactive)
CN(C)S(=O)(=O)c1cc(C(=O)N2CCC(C(=O)O)(c3ccccc3)CC2)ccc1Cl	-5.53% (inactive)
